ELG1 DNA repair: ELG1-dependent DNA repair inhibition. Potency, µM (titrated, usually from 46.1 µM), actives largely listed as inhibitors. AID 504467. HEK293T ELG1-luciferase reporter, luminescence, 16 h; DNA damage induced by 5-fluorouridine. 330,000 compounds, 2.3% hits; also: nearly all actives have a fitted effect of over 55% in size
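Cells (2,000 per well) received 5-fluorouridine plus test compound or DMSO and were incubated 16 hr at 37 °C, 5% CO2. Luciferase activity was read by luminescence 30 min after ONE-Glo addition; signal suppression marked inhibition of damage-induced ELG1 function.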
NPC1 promoter act: activators of NPC1 promoter; Huh7 NPC1 promoter luciferase reporter, 24 h; Potency, µM (highest dose often 9.22 µM), usual class: activators; 320,000 compounds, 2.4% hits; AID 485313; also: nearly all actives have a fitted effect of over 60% in size
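Huh7 reporter cells (NPC1 promoter driving luciferase) are dosed with compound for 24 h at 37 °C, 5% CO2; luciferase detection reagent is then added and luminescence measured after 10 min at ambient temperature.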
ELG1 genotoxic: induces genotoxicity in HEK293T cells with luciferase-tagged ELG1 | HEK293T ELG1-luciferase reporter, luminescence, 16 h | Potency, µM (top dose mostly 46 µM), usual class: activators | 330,000 compounds, 1.3% hits | AID 504466; also: nearly all actives have a fitted effect of over 60% in size
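HEK293T cells expressing luciferase-tagged ELG1 were exposed to compound or DMSO vehicle for 16 hr at 37 °C and 5% CO2. Luciferase activity was then measured with ONE-Glo after 30 min at room temperature.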
SMN2 splice up: enhancers of SMN2 splice variant expression | AID 1458 | Potency, µM (top dose mostly 46.1 µM), most hits filed as activators | HEK293 SMN2-luciferase splicing reporter, luminescence, 30-36 h | 210,000 compounds, 2.8% hits; also: nearly all actives have a fitted effect of over 55% in size
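HEK293 cells carry an SMN2 minigene-luciferase reporter in which exon 7 inclusion puts luciferase in frame. Cells were seeded at 2000 cells/well, attached for 10-12 hours, then exposed to compounds for 30-36 hours at 37C before ONE-Glo luminescence.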
Rab9 promoter act: activators of Rab9 promoter. Huh7 Rab9 promoter-luciferase reporter, luminescence, 24 h. Potency, µM (highest dose often 9.22 µM), actives largely listed as activators. 320,000 compounds, 2.8% hits. AID 485297; also: nearly all actives have a fitted effect of over 60% in size
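Cell-based reporter: Huh7 stable for Rab9 promoter-driven luciferase, plated in reduced-serum medium with 10% FBS at 1500 cells/well, compound-treated 24 h at 37 °C, luminescence read after 10 min reagent.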
FLuc counter: inhibits or activates purified firefly luciferase, miR-21 counter-screen; 360,000 compounds, 6.9% hits; Potency, µM (titrated, usually from 57.5 µM), hits mostly inhibitors; purified FLuc, Km substrates, luminescence inhibition; P08659; also: nearly all actives have a fitted effect of over 55% in size
Target sequence (P08659 whole entry, looked up): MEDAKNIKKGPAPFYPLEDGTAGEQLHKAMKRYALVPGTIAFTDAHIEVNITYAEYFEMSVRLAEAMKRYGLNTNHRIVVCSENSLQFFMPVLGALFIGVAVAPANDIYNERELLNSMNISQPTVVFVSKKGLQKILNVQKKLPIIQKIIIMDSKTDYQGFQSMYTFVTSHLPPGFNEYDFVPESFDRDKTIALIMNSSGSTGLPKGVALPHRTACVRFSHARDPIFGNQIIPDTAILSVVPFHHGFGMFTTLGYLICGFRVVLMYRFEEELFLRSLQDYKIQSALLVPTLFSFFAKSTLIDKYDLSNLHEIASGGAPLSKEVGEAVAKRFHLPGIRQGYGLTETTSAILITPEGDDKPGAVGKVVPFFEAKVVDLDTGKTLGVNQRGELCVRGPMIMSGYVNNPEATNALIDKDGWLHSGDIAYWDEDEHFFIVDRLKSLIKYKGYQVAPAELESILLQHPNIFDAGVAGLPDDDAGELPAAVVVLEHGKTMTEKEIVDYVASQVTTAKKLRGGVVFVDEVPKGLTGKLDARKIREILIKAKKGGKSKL
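Purified P. pyralis luciferase, 10 nM final, with Km-level 10 uM D-luciferin and 10 uM ATP in 50 mM Tris acetate pH 7.5, 10 mM Mg acetate, 0.01% Tween-20, 0.05% BSA; 6-point qHTS titration about 60 µM downward; luminescence read.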
Numbers stand for hits; ! = not active in a repeat; [ ] = dose if it differs, or a comment. Rows were chosen to be rich in hits. Some 9.3% of all compounds tested hit in one or more screens of this group. Calls follow the shape of the dose curve; as a rule, active = well fitted curve in the direction sought with a large enough effect; inconclusive = small, poorly fitted or top-dose-only effect, or another doubt; inactive = no such curve, though single readings can be large; an effect the other way counts as inactive or inconclusive.

Cc1ccc(S(=O)(=O)N(C)CC(=O)N2CCCCCCC2)cc1 was read as ELG1 DNA repair inactive, NPC1 promoter act inactive, ELG1 genotoxic inactive, Rab9 promoter act inactive and FLuc counter inactive.
Screening O=c1cc(-c2ccccc2)[nH]c2nc3ccccc3n12 returned ELG1 DNA repair inconclusive, NPC1 promoter act 3.5µM, ELG1 genotoxic 2.3µM, SMN2 splice up 4µM, Rab9 promoter act 2µM and FLuc counter 0.95µM.
`CCN(CC)S(=O)(=O)c1cccc(NC(=O)Nc2cccc(C(F)(F)F)c2)c1` gave ELG1 DNA repair 13µM, NPC1 promoter act inactive, ELG1 genotoxic inactive, SMN2 splice up inactive, Rab9 promoter act inactive and FLuc counter inactive.
Screening CC(C)(C)C(=O)Nc1cc2c3c(c1)CCN3C(=O)CC2 returned ELG1 DNA repair inconclusive, NPC1 promoter act inactive, ELG1 genotoxic inactive[9.26 µM], Rab9 promoter act inactive and FLuc counter inactive.
`Cc1nn2c(-c3ccncc3)ccnc2c1Cl` gave ELG1 DNA repair inactive, NPC1 promoter act inactive, ELG1 genotoxic inactive, SMN2 splice up inactive, Rab9 promoter act inactive and FLuc counter inactive.
For O=c1oc2ccccc2cc1-c1cn2cc(Cc3ccccc3F)sc2n1 the results were SMN2 splice up inactive and FLuc counter 0.34µM.
`Cc1cccn2cc(-c3ccc(F)cc3)cc12` gave ELG1 DNA repair inactive, NPC1 promoter act inactive, ELG1 genotoxic inactive, SMN2 splice up inactive, Rab9 promoter act inactive and FLuc counter inconclusive.
CC(=O)c1ccccc1NS(=O)(=O)c1ccccc1Cl was read as ELG1 DNA repair inactive, NPC1 promoter act inactive, ELG1 genotoxic inactive, SMN2 splice up inactive, Rab9 promoter act inactive and FLuc counter inactive.
`O=C1C=C(c2ccccc2)OC(=O)C1C(=O)c1ccccc1` (configuration not stated) gave ELG1 DNA repair inactive, NPC1 promoter act inactive, ELG1 genotoxic inactive, SMN2 splice up inactive, Rab9 promoter act inactive and FLuc counter 23.9µM.
For COc1ccc(NC(=O)CN(C)C(=O)c2cc(-c3ccco3)nc3ccccc23)cc1 the results were ELG1 DNA repair 18.3µM, NPC1 promoter act inactive, ELG1 genotoxic inactive, Rab9 promoter act inactive and FLuc counter 16.9µM.
`c1ccc2oc(SCc3cn4ccccc4n3)nc2c1` gave ELG1 DNA repair inconclusive, NPC1 promoter act 1.41µM, ELG1 genotoxic 4.61µM, SMN2 splice up 14.1µM, Rab9 promoter act 1.12µM and FLuc counter 9.53µM.
`CCOC(=O)c1cc(-c2ccccc2C)n(CC2CC(c3cccc([N+](=O)[O-])c3)=NO2)n1` (configuration not stated) gave ELG1 DNA repair inactive, NPC1 promoter act inactive, ELG1 genotoxic inactive, Rab9 promoter act inactive and FLuc counter inactive.
For Nc1c(C(=O)Nc2ccccc2)nnn1-c1ccc2c(c1)OCCO2 the results were ELG1 DNA repair inconclusive, NPC1 promoter act 0.22µM, ELG1 genotoxic 0.18µM, Rab9 promoter act 0.1µM and FLuc counter 0.85µM.
Screening Cc1ccc(NC(=O)NCC2CC2(Cl)Cl)cc1 (configuration not stated) returned ELG1 DNA repair inconclusive, NPC1 promoter act 2.2µM, ELG1 genotoxic inconclusive, Rab9 promoter act 3.5µM and FLuc counter 11µM.
`Nc1n[nH]c(-c2ccccc2)n1` gave ELG1 DNA repair inactive, NPC1 promoter act inactive, ELG1 genotoxic inactive, SMN2 splice up inactive, Rab9 promoter act inactive and FLuc counter inactive.
`Cc1ccc(S(=O)(=O)N2[C@@H](c3cccc(C)c3)C(C(=O)O)=C[C@H]2CC2CCCC2)cc1` gave ELG1 DNA repair inactive and ELG1 genotoxic inactive.
For O=C(CCCn1c(=S)[nH]c2cc3c(cc2c1=O)OCO3)N1CCN(c2ccccn2)CC1 the results were ELG1 DNA repair 14.6µM, NPC1 promoter act inactive, ELG1 genotoxic inactive, SMN2 splice up inactive, Rab9 promoter act inactive and FLuc counter inactive.
Screening O=C(Nc1ccsc1C(=O)O)c1cccc(C(F)(F)F)c1 returned ELG1 DNA repair inconclusive, NPC1 promoter act 3.16µM, ELG1 genotoxic 16.4µM, Rab9 promoter act inconclusive and FLuc counter 9.53µM.

Compound activity from PubChem BioAssay.
